Assay outcomes as filed in PubChem BioAssay.
GALK inhibitor – inhibitors of human galactokinase (GALK); 44,000 tested, under 10 active; Potency, µM (titrated, usually from 57.5 µM), actives largely listed as inhibitors; recombinant GALK, Kinase-Glo ATP luminescence, 1 h; P51570
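Luminescent ATP-depletion readout (Kinase-Glo Plus) after 1 h room-temperature incubation of human GALK (5 nM) with galactose 100 µM and ATP 35 µM, pH 8.0 HEPES/Mg2+ buffer; compounds tested in qHTS format.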
B2AR arrestin ag – beta-arrestin recruitment by human beta2-adrenergic receptor ligands. Potency, µM (highest dose often 46.1 µM), usual class: activators. 44,000 tested, under 10 active. P07550. HTLA Tango cells, beta-arrestin recruitment, luciferase luminescence, 18 h. AID 1347077
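Tango cells (recombinant beta2-AR, beta-arrestin, tTA-driven luciferase), 1500/well in DMEM 1% FBS, treated 18 h at 37 °C with compounds up to 46 µM; luciferin mix added, luminescence read after 15 min; %activity curves fitted and curve-classed.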
GALC G270D act – enhancers of human galactocerebrosidase G270D mutant activity in cells. AID 1159614. actives 0.1% (n = 45,000). 145M-Twi-hGALC-G270D cells (Twitcher mouse brain line with human GALC G270D), HMU-beta-Gal fluorescence, 48 h. Potency, µM (doses to about 57.5 µM), hits mostly activators. P54803; also: nearly all actives have a fitted effect of over 65% in size
Target sequence (P54803 whole entry G286D): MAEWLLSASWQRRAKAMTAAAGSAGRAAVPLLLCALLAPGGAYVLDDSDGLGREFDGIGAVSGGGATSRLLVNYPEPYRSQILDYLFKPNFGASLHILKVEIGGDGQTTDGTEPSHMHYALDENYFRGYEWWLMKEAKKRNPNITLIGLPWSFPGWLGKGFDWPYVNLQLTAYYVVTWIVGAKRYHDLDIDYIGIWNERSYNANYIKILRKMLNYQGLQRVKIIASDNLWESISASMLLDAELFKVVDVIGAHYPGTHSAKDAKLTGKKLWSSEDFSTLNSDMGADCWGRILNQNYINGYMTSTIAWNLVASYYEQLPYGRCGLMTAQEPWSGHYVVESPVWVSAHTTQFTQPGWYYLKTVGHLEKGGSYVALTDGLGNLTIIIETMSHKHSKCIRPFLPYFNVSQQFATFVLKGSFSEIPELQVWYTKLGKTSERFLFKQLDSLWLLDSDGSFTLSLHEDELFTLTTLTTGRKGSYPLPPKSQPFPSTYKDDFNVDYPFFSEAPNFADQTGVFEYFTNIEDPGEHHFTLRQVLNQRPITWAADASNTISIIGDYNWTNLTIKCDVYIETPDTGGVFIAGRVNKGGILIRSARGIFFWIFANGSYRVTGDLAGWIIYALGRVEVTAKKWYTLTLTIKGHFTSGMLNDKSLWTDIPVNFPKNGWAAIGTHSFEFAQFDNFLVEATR
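Fluorescence readout: HMU-β-gal cleavage by mutant GALC (0.1 mM final, citrate/phosphate pH 5.2 with 1 mg/mL taurocholate), stopped with carbonate/bicarbonate plus Triton X-100. Cells: murine Twitcher 145M-Twi expressing human G270D GALC; qHTS for activators.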
FH mod – Identification of activators of human fumarate hydratase by quantitative high-throughput screening. Fumarate hydratase, mitochondrial (Homo sapiens), P07954. FH coupled MDH/diaphorase resazurin fluorescence, 15 min. Potency, µM (highest dose often 79.9 µM), hits mostly inhibitors. actives 0.22% (n = 54,000); also: the screen sought activators but most active calls are inhibition curves; nearly all actives have a fitted effect of over 45% in size
DRV1 agonist – agonists of human resolvin D1 receptor DRV1 (GPR32) | CHO-K1 GPR32 beta-arrestin PathHunter luminescence, 90 min; zero percent set by DMSO-only wells | AID 1346428 | activation, % at 76.9 µM | actives 2.5% (n = 48,000) | O75388;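 active = activation of at least 60% and not above a set upper limit, about 1 call in 100 departs from these limits; inconclusive = activation of 40% to 60%, or above that upper limit; inactive = activation under 40%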
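Readings come from a cell-based beta-arrestin complementation format: CHO-K1 GPR32 stable cells (2,500/well) treated 90 min with compounds, then beta-Gal substrate added for 1 h before chemiluminescence imaging.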
TSG101-PTAP inh – blocks PTAP binding to human TSG101, validation; 44,000 tested, under 10 active; AID 1347069; Fluorescence polarization, FITC-PTAP peptide/Tsg101, 20 min; Q99816; Potency, µM (doses to about 115 µM), hits mostly inhibitors
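Fluorescence polarization: Tsg101 binding domain (10 uM final) in 10 mM HEPES pH 7.5, 0.15 M NaCl, 0.01% Tween 20, 3 mM EDTA, 0.1 mM TCEP; compounds pinned; FITC-PTAP peptide 50 nM final; 20 min, r.t.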
Of the large screens only hits and unclear results are named; the others gave an inactive call; ! = not confirmed by another sample. An excerpt weighted towards active compounds, which were near 2.8% of everything screened. Unless noted, calls follow the shape of the dose curve; as a rule, active = well fitted curve in the direction sought with a large enough effect; inconclusive = small, poorly fitted or top-dose-only effect, or another doubt; inactive = no such curve, though single readings can be large; an effect the other way counts as inactive or inconclusive.

Nc1ncnc2c1c(-c1ccc(Cl)cc1)nn2-c1cccc(-c2cnnn2Cc2cccc(-c3ccccc3)c2)c1	none (no result: GALK inhibitor, B2AR arrestin ag, GALC G270D act, DRV1 agonist, TSG101-PTAP inh)
CCN(CC)c1cc(C)c2cc(NC(=O)c3cccc(F)c3)ccc2n1	DRV1 agonist 92
CSc1ccc(CCNC(=O)Cn2ncc3c(=O)oc4ccccc4c32)cc1	DRV1 agonist 67
Cc1nc2c(-c3ccc(F)cc3)c(C)nn2c(C)c1CCC(=O)NCc1ccc(Cl)cc1	none
CCNC(=O)[C@H]1O[C@@H](n2cnc3c(N)nc(NCCc4ccc(CCC(=O)O)cc4)nc32)[C@H](O)C1O (some centres undefined)	none (no result: GALK inhibitor, B2AR arrestin ag, GALC G270D act, DRV1 agonist, TSG101-PTAP inh)
CC(C)(C)c1cc(CN2CCN(CC(O)c3ccc(Cl)cc3)CC2)cc(C(C)(C)C)c1O (centres undefined)	none (no result: GALK inhibitor, B2AR arrestin ag, GALC G270D act, DRV1 agonist, TSG101-PTAP inh)
COc1ccc(-c2cc3onc(-c4ccncc4)c3c(=O)n2C)cc1	none (no result: GALK inhibitor, B2AR arrestin ag, GALC G270D act, DRV1 agonist, TSG101-PTAP inh)
CC1(C)CCCC2(C)C1CC=C1C(=O)OC(O)C12O (centres undefined)	none (no result: GALK inhibitor, B2AR arrestin ag, GALC G270D act, DRV1 agonist, TSG101-PTAP inh)
COc1ccccc1OCCSc1nc(-c2ccc(C(C)(C)C)cc2)nc2cc(=O)[nH]n12	DRV1 agonist 65 (no result: GALC G270D act, FH mod)
C=C1CC[C@@H]2[C@](C)(CO)[C@H](O)CC[C@@]2(C)[C@@H]1C/C=C1/C(=O)OCC1OC(=O)/C(=C/CO)C(O)C[C@@H]1C(=C)CC[C@@H]2[C@](C)(CO)[C@H](O)CC[C@]21C (some centres undefined)	none (no result: GALK inhibitor, B2AR arrestin ag, GALC G270D act, DRV1 agonist, TSG101-PTAP inh)
CCOc1ccc(S(=O)(=O)NCCc2csc(-c3ccc(Cl)cc3)n2)cc1	FH mod inconclusive, DRV1 agonist 69
O=C1NC(=O)C(c2ccccc2[N+](=O)[O-])=C1Nc1ccc(O)c(Cl)c1	FH mod 25µM! (no result: GALK inhibitor, B2AR arrestin ag, GALC G270D act, TSG101-PTAP inh)
Cc1ccc(C)c(Nc2nn3c(=O)c4ccc(C(=O)NCc5ccccc5)cc4nc3s2)c1	DRV1 agonist 63
CCCCOC(=O)NC(=O)C1c2ccccc2Oc2ccccc21	none (no result: GALK inhibitor, B2AR arrestin ag, GALC G270D act, DRV1 agonist, TSG101-PTAP inh)
Cc1cccc(CNS(=O)(=O)c2ccc(-c3coc(C)n3)cc2)c1	DRV1 agonist 98
Cc1ccc(NS(=O)(=O)c2ccc3c(c2)NC(=O)CCS3)c(Br)c1	DRV1 agonist 120
Cc1ccc(Cn2c(C)c(CNCc3ccc(OC(C)C)cc3)c(C(=O)O)c2C)cc1	DRV1 agonist 86
Cc1ccc(-n2ncc3c(Nc4cccc(C(F)(F)F)c4)ncnc32)cc1C	DRV1 agonist 94
CN(c1ccccc1CNc1nc(Nc2ccc3c(c2)CC(=O)N3)ncc1C(F)(F)F)S(C)(=O)=O	none (no result: GALK inhibitor, B2AR arrestin ag, GALC G270D act, DRV1 agonist, TSG101-PTAP inh)
COc1cccc(CNC(=O)Cn2c(=O)oc3cc(S(=O)(=O)N4CCCCCC4)ccc32)c1	DRV1 agonist 76
COc1cc2nc(Nc3ccc(C)c(C)c3)nc(N)c2cc1OC	DRV1 agonist 83
C1=C/COCc2cc(ccc2OCCN2CCCC2)Nc2nccc(n2)-c2cccc(c2)COC/1	none (no result: GALK inhibitor, B2AR arrestin ag, GALC G270D act, DRV1 agonist, TSG101-PTAP inh)
COc1c2c(c(C)c3c1C(=O)OC3)OC1(C)CC(O)C34OC(OC)(CC(O)C3(C)C1C2)OC4(C)C (centres undefined)	none (no result: GALK inhibitor, B2AR arrestin ag, GALC G270D act, DRV1 agonist, TSG101-PTAP inh)
CC(C)(C)c1ccc(OCCSc2nc(-c3cccs3)nc3cc(=O)[nH]n23)cc1	DRV1 agonist 68 (no result: GALC G270D act, FH mod)
O=C(Cc1csc2ccccc12)NCc1ccc(F)cc1	none
CC1OC2OC3C(OCC(O)C3O)OC(=O)C34CCC(C)(C)CC3C3=CCC5C6(C)CC(O)C(OC7OC(CO)C(O)C(O)C7OC7OCC(OC(=O)CC(C)(O)CC(=O)OC1C(OC1OCC(O)C(O)C1O)C2O)C(O)C7O)C(C)(CO)C6CCC5(C)C3(C)CC4O (centres undefined)	none (no result: GALK inhibitor, B2AR arrestin ag, GALC G270D act, DRV1 agonist, TSG101-PTAP inh)
O=S(=O)(NCCc1csc(-c2cccc(F)c2)n1)c1cc(F)ccc1F	none
Cc1c(C(=O)O)oc2c1-c1nn(Cc3ccc(Cl)cc3)cc1CC2	none
